Screening data: PubChem BioAssay, Broad Institute
F508del corr: correctors of CFTR F508del function in bronchial epithelial cells. CFBE cells, YFP halide quenching; stimulated with forskolin plus potentiator P3; % fluorescence drop versus neutral controls. activity (quench increase), % at 7.58 µM. actives 0.36% (n = 350,000). AID 720511;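 active means mean added fluorescence quench of at least 8% versus neutral control, with both replicates also reaching 8%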;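 further: cells transiently co-express mutant CFTR-F508del with the halide-sensitive YFP; corrector assay measuring rescue of mutant channel to the surface after 24 h compound exposure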
PvdQ inh: blocks Pseudomonas aeruginosa PvdQ acylase activity; actives 0.063% (n = 340,000); inhibition, % at 10 µM; AID 488965; purified PvdQ acylase, fluorescence plate reader; in the data active means inhibition above about 30%, passing the limit was not always enough;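 further: 0% = vehicle neutral wells and 100% = reference inhibitor wells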
ARNT TACC3 PPI: ARNT/TACC3 interaction disruption. AID 623870. AlphaScreen His-ARNT PAS-B/GST-TACC3 binding, luminescence; TACC3 fragment carries E629A point mutation. inhibition, % at 9.99 µM. Q9Y6A5. actives 0.66% (n = 390,000);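 active means mean inhibition of replicates at least 50% and at least half of replicates each reaching 50%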;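 further: 0% = complete ARNT plus TACC3 wells and 100% = ARNT alone without TACC3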
ERAP1 HTS inh: blocks human ERAP1 aminopeptidase activity | recombinant ERAP1, Leu-AMC fluorescence, 60 min | actives 0.15% (n = 340,000) | AID 652197 | Q9NZ08 | inhibition, % at 10.7 µM;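 active means mean replicate inhibition of at least 30%, or all replicates individually reaching that 30% level; inactive means mean below 30% and not every replicate reaching it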;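 further: 0% = neutral control wells and 100% = L-leucinethiol positive control wells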
Target sequence (Q9NZ08 whole entry, looked up): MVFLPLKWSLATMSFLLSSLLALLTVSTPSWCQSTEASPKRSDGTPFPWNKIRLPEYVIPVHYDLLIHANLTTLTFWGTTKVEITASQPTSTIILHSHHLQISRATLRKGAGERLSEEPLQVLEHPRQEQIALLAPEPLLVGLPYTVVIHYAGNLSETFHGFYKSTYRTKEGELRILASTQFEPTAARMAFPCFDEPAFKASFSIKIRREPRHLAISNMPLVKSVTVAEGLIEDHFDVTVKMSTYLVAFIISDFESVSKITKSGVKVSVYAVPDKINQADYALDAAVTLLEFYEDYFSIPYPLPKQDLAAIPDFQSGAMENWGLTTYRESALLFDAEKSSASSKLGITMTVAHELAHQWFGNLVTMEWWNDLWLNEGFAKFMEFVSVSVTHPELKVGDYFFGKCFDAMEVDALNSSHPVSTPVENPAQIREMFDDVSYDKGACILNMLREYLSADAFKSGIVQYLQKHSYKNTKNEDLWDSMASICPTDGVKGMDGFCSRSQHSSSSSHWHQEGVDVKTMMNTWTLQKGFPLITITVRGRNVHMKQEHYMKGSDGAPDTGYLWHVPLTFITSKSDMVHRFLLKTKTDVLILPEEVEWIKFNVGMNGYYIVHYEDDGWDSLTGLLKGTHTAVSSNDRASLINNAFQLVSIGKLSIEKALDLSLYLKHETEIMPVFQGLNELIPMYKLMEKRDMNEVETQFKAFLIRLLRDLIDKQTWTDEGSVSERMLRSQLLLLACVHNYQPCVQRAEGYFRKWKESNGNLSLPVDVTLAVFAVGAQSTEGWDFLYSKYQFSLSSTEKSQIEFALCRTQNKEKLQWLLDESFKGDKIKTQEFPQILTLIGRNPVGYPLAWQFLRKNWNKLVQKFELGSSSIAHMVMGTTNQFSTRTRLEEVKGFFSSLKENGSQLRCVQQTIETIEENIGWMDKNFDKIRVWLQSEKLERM
rRNA inh HTS: inhibitors of bacterial rRNA selective over humanized ribosomes; E. coli WT GFP vs humanized-ribosome RFP mutants, fluorescence, 24 h; active compounds read low; DMSO median 0, no signal -100; GFP signal change (wild-type ribosome), % (no concentration beside the values); actives 1.6% (n = 350,000);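 active means significant combined selectivity score with lowered wild-type GFP, culture density cut under 30%, mutant RFP and density less affected; inactive means any of these conditions unmet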
The depositor's hits bear a star. This is a sample that favours compounds with a hit; in the whole collection about 2.1% have one here.

How did COCCN=c1scc(-c2cccs2)n1/N=C(\C)c1ccco1 do in these assays?
F508del corr: 2.7; PvdQ inh: 10.3; ARNT TACC3 PPI: 45.8*; rRNA inh HTS: 3.4

What do the screens show for `COc1cccc(F)c1C(C[N+](=O)[O-])c1c(N)n(C)c(=O)n(C)c1=O` (stereo not given)?
F508del corr: -5.2; PvdQ inh: 23.4; ARNT TACC3 PPI: -2.7; rRNA inh HTS: -24.1*

How did Cc1cccc(CN2C(=O)c3ccccc3Sc3ccc(C(=O)O)cc32)c1 do in these assays?
F508del corr: 4.4; PvdQ inh: -14.2; ARNT TACC3 PPI: -9.5; ERAP1 HTS inh: 7.4; rRNA inh HTS: -20.9*

Results for Cc1csc2c(N3CCN(C(=O)Nc4ccccc4)CC3)ncnc12 ?
F508del corr: -0.6; PvdQ inh: -10.5; ARNT TACC3 PPI: 2.6; ERAP1 HTS inh: -0.2; rRNA inh HTS: -27.9*

How did CCN(CC)c1ccc(/C=N/NC(=O)c2cnccn2)cc1 do in these assays?
F508del corr: 11.1*; PvdQ inh: 12.0; ARNT TACC3 PPI: -7.8; ERAP1 HTS inh: 18.3; rRNA inh HTS: 12.1

How did CN1CCN(S(=O)(=O)c2ccc(C3CCCCC3)cc2)CC1 do in these assays?
F508del corr: -1.0; PvdQ inh: -3.1; ARNT TACC3 PPI: 0.5; ERAP1 HTS inh: 95.9*; rRNA inh HTS: 5.6

What do the screens show for `CCCNC(=O)Nc1ccc2c(c1)C(=O)N(C)C[C@H](OC)[C@H](C)CN(C(=O)CC)[C@@H](C)CO2`?
F508del corr: 3.9; ARNT TACC3 PPI: -2.6; rRNA inh HTS: 2.4

How did COc1ccc(CCNC(=O)/C(C#N)=C/c2ccc(OCC(=O)NCC3CCCO3)cc2)cc1OC (stereo not given) do in these assays?
F508del corr: 0.6; PvdQ inh: 35.4*; ARNT TACC3 PPI: 1.3; ERAP1 HTS inh: 0.5; rRNA inh HTS: -5.2

How did CCCNC(=O)C[C@@H]1C[C@H]2c3cc(NC(=O)COC)ccc3O[C@H]2[C@@H](CO)O1 do in these assays?
F508del corr: -1.5; ARNT TACC3 PPI: 0.1; ERAP1 HTS inh: 0.1; rRNA inh HTS: 6.1

How did CCOC(=O)/C(=C/C=C1\Sc2cc(OCC)c(OCC)cc2N1CC)C(C)=O do in these assays?
F508del corr: 0.4; PvdQ inh: -10.8; ARNT TACC3 PPI: 51.5*; ERAP1 HTS inh: -7.0; rRNA inh HTS: 71.4

Results for CCOC(=O)c1ccc2c(c1)N(Cc1ccccc1C)C(=O)c1ccccc1S2=O (stereo not given) ?
PvdQ inh: -13.6; ARNT TACC3 PPI: 6.7

How did CCCN(C)C[C@H]1Oc2cc(C#Cc3ccccc3F)ccc2S(=O)(=O)N([C@@H](C)CO)C[C@H]1C do in these assays?
F508del corr: 3.0; ARNT TACC3 PPI: -0.1; ERAP1 HTS inh: 1.8; rRNA inh HTS: -1.9

Results for COc1ccccc1NC(=O)N1C[C@H](O)COC[C@H]2O[C@@H](CC(=O)NCc3ccccc3)CC[C@@H]21 ?
F508del corr: 2.5; ARNT TACC3 PPI: -3.7; ERAP1 HTS inh: -1.0; rRNA inh HTS: -2.2

What do the screens show for `O=C(C[C@@H]1CC[C@H]2[C@@H](COC[C@H](O)CN2C(=O)Nc2cc(Cl)cc(Cl)c2)O1)N1CCOCC1`?
F508del corr: -2.1; ARNT TACC3 PPI: -0.1; ERAP1 HTS inh: -1.7; rRNA inh HTS: -28.5*

Results for C/C(=N\NC(=O)c1ccc(N/N=C(\C)c2ccc(O)cc2)cc1)c1ccc(O)cc1 ?
F508del corr: 1.6; PvdQ inh: -9.9; ARNT TACC3 PPI: -4.5; ERAP1 HTS inh: 0.0; rRNA inh HTS: -20.6*

How did C[C@@H]1CN([C@@H](C)CO)C(=O)c2cc(NC(=O)CCCN(C)C)ccc2O[C@@H](C)CCCCO[C@@H]1CN(C)C(=O)Nc1ccccc1 do in these assays?
F508del corr: 0.4; ARNT TACC3 PPI: -4.8; ERAP1 HTS inh: 1.4; rRNA inh HTS: 1.7

Results for COc1cccc(C(=O)Nc2ccc3nc4n(c(=O)c3c2)CCCC4)c1 ?
F508del corr: -0.5; PvdQ inh: -12.7; ARNT TACC3 PPI: 6.2; ERAP1 HTS inh: -0.9; rRNA inh HTS: -3.9

How did Oc1ccc(/C=N/Nc2nc(-c3ccc(Cl)cc3)cc(C(F)(F)F)n2)cc1 do in these assays?
PvdQ inh: 1.6; ARNT TACC3 PPI: 14.5; ERAP1 HTS inh: 5.3; rRNA inh HTS: -23.1*

How did Cc1cc(Cl)ccc1OCCCC(=O)N1CCCc2ccccc21 do in these assays?
F508del corr: 1.3; PvdQ inh: -2.5; ARNT TACC3 PPI: -9.4; ERAP1 HTS inh: -0.6; rRNA inh HTS: -29.6*

How did COc1ccc(NC(=O)Nc2ccc3c(c2)C(=O)N([C@H](C)CO)C[C@H](C)[C@@H](CN(C)Cc2ccc(C(F)(F)F)cc2)OCCCC[C@H](C)O3)cc1 do in these assays?
F508del corr: -1.6; ARNT TACC3 PPI: 0.6; ERAP1 HTS inh: -3.9; rRNA inh HTS: -0.9

What do the screens show for `COC(=O)C[C@@H]1CC[C@@H]2[C@H](COc3ccc(NC(=O)c4cc(C)on4)cc3C(=O)N2C)O1`?
F508del corr: 14.0*; ARNT TACC3 PPI: 8.6; ERAP1 HTS inh: -0.2; rRNA inh HTS: -2.9

What do the screens show for `Cc1ccc2nc(N(CCCN(C)C)C(=O)c3ccc4ncsc4c3)sc2c1`?
F508del corr: 1.1; PvdQ inh: -9.3; ARNT TACC3 PPI: 3.7; ERAP1 HTS inh: 64.0*; rRNA inh HTS: 2.4

How did N=c1c2c(n(Cc3ccc(Cl)cc3)c3c1CCC3)CCC2 do in these assays?
F508del corr: -2.5; PvdQ inh: -11.1; ARNT TACC3 PPI: -4.8; ERAP1 HTS inh: 1.3; rRNA inh HTS: -52.5*

Results for CCOC(=O)c1ccc2[nH]c3c(c2c1)CCCC3O (stereo not given) ?
F508del corr: -2.9; PvdQ inh: -8.3; ARNT TACC3 PPI: 3.7; ERAP1 HTS inh: 0.2; rRNA inh HTS: -32.3*

What do the screens show for `Cc1ccccc1N1CCN(Cc2nc(Cc3ccccc3)no2)CC1`?
F508del corr: 1.5; PvdQ inh: -2.9; ARNT TACC3 PPI: -5.4; ERAP1 HTS inh: 2.5; rRNA inh HTS: -27.9*

How did COc1ccccc1NC(=O)N[C@H]1CC[C@@H](CCNS(=O)(=O)c2ccccc2)O[C@H]1CO do in these assays?
F508del corr: -4.0; ARNT TACC3 PPI: 0.6; ERAP1 HTS inh: -1.3; rRNA inh HTS: -3.3

How did CCCCCC(=O)NC(=S)Nc1ccc(N2CCOCC2)cc1 do in these assays?
F508del corr: -1.8; PvdQ inh: -6.6; ERAP1 HTS inh: 2.2; rRNA inh HTS: -27.5*

Results for Cc1c(Cl)cccc1NC(=S)N(Cc1cccs1)C1CCCC1 ?
F508del corr: 3.0; PvdQ inh: -12.5; ARNT TACC3 PPI: -6.6; ERAP1 HTS inh: 1.3; rRNA inh HTS: -21.8*

Results for O=C(C[C@H]1CC[C@H]2[C@@H](COC[C@@H](O)CN2C(=O)c2ccccc2)O1)NCc1ccc(-c2ccccc2)cc1 ?
F508del corr: -2.1; ARNT TACC3 PPI: 2.2; ERAP1 HTS inh: 2.4; rRNA inh HTS: 7.9

How did C[C@H](CO)N1C[C@H](C)[C@H](CN(C)S(=O)(=O)c2ccc(F)cc2)Oc2ncc(-c3ccncc3)cc2C1=O do in these assays?
F508del corr: -0.8; ARNT TACC3 PPI: 3.5; ERAP1 HTS inh: 1.5; rRNA inh HTS: 0.6

Results for Nc1nc2ccc(C(=O)N3CCCCC3)cc2s1 ?
F508del corr: -0.7; PvdQ inh: -5.9; ARNT TACC3 PPI: 47.2*; ERAP1 HTS inh: -2.0; rRNA inh HTS: 1.8

Results for CC(C)CC1(C2CCCC2)NC(=O)NC1=O (stereo not given) ?
F508del corr: -2.2; PvdQ inh: 4.0; ARNT TACC3 PPI: -28.9; ERAP1 HTS inh: -3.7; rRNA inh HTS: 10.3

What do the screens show for `CCN(CC)CC(O)Cn1c2ccccc2c2ccccc21` (stereo not given)?
PvdQ inh: 6.3; ARNT TACC3 PPI: 10.8
